Measured values from the supplement of paper PMC3545927.
Some of the results follow. How many sequences the whole screen found active is unknown.

Molecular target: furin, P09958
Assay: furin cleavage Z-score vs untreated control; higher = more cleavage, active = 3.5 or more, inactive = 1 or less, 8 variable residues between constant flanks
Summary of the method: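 In 50 mM HEPES pH 7.5 with CaCl2 and NaCl, purified furin was incubated with bead-anchored 8-mer peptide–cDNA fusions at 1:10 enzyme:substrate in 0.01 ml. Incubation times were 7.5, 15 and 30 min. DNA set free by cleavage was adapter-tagged by PCR and sequenced, with read counts taken as abundance. Log counts relative to furin-free reactions, after lowess adjustment and median absolute deviation scaling, form the cleavage Z-score.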

Chain of furin, P09958 (P09958 whole entry): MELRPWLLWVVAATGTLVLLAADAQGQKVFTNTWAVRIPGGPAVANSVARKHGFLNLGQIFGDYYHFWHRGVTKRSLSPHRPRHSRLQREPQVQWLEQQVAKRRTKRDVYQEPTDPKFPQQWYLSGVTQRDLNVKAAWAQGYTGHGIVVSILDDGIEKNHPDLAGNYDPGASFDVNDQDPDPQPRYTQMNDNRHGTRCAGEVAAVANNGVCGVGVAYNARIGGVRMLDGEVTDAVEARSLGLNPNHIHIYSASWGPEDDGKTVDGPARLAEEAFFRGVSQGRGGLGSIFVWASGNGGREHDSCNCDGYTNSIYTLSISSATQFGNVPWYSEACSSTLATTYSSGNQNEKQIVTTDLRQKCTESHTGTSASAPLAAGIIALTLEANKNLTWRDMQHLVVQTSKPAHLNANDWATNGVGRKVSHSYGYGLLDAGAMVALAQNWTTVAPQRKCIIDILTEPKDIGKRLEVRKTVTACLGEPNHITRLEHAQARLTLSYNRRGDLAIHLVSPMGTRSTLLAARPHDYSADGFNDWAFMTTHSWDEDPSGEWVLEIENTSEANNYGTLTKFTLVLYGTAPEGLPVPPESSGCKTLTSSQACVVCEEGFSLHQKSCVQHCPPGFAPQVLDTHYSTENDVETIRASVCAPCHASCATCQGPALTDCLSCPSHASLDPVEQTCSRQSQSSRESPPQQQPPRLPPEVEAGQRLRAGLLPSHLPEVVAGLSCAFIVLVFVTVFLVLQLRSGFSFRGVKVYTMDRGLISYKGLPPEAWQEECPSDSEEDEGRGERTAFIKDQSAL

| Sequence | furin cleavage Z-score (7.5 min) | furin cleavage Z-score (15 min) | furin cleavage Z-score (30 min) |
| --- | --- | --- | --- |
| CAWVCCSMSYAGNASASA [HC1988] | 0.172 (inactive) | 0.44 (inactive) | 1.05 |
| CARPLRGVSGAGNASASA [FS-3018] | -0.934 (inactive) | -0.697 (inactive) | -0.66 (inactive) |
| CAEAALENLVAGNASASA [HC533] | -0.446 (inactive) | -0.46 (inactive) | -1.1 (inactive) |
| CARLKRRQEEAGNASASA [FS-2709] | -0.805 (inactive) | 0.691 (inactive) | 1.04 |
| CARLKRAVWIAGNASASA [FS-2989] | 5.97 (active) | 7.83 (active) | 8.13 (active) |
| CARLKRAVSEAGNASASA [FS-2704] | 8.88 (active) | 10.6 (active) | 7.25 (active) |
| CARLKRVVPDAGNASASA [FS-2221] | 3.21 | 5.12 (active) | 6 (active) |
| CARLKKIKDDAGNASASA [FS-1740] | -0.946 (inactive) | -0.774 (inactive) | -1.39 (inactive) |
| CARLDRHVFIAGNASASA [FS-2042] | -0.675 (inactive) | -1.39 (inactive) | -0.0693 (inactive) |
| CARLKRTNGNAGNASASA [FS-1963] | 0.424 (inactive) | 2.26 | 1.1 |
| CARLKRIVFDAGNASASA [FS-2570] | 0.11 (inactive) | 0.63 (inactive) | 1.98 |
| CARLKRHPEEAGNASASA [FS-2276] | 1.2 | 3.98 (active) | 3.45 |
| CAEVVTSSWVAGNASASA [HC2217] | 0.949 (inactive) | 3.4 | -0.0256 (inactive) |
| CANTPCSGSWAGNASASA [HC1841] | -0.658 (inactive) | -0.9 (inactive) | -0.678 (inactive) |
| CAMEECSQGLAGNASASA [HC1756] | 0.411 (inactive) | 1.43 | 1.65 |
| CATTPCSGCWAGNASASA [HC1920] | -0.899 (inactive) | -0.942 (inactive) | -0.88 (inactive) |
| CAVVCLSMSYAGNASASA [HC84] | 0.288 (inactive) | -0.622 (inactive) | -0.642 (inactive) |
| CASFLVFFCFAGNASASA [HC544] | -1.06 (inactive) | -0.337 (inactive) | -0.101 (inactive) |
| CAGTHGLVSFAGNASASA [HC541] | 1.37 | 0.474 (inactive) | 1.36 |
| CARLKRVEDQAGNASASA [FS-1907] | -1.61 (inactive) | 0.449 (inactive) | -0.817 (inactive) |
| CARLKRALDFAGNASASA [FS-2219] | 6.13 (active) | 7.48 (active) | 7.29 (active) |
| CARLKRQVTEAGNASASA [FS-2992] | 11.3 (active) | 12 (active) | 11.2 (active) |

| Sequence | furin cleavage Z-score (7.5 min) | furin cleavage Z-score (15 min) | furin cleavage Z-score (30 min) |
| --- | --- | --- | --- |
| CARLKRQPCAAGNASASA [FS-3227] | 0.299 (inactive) | -0.962 (inactive) | -0.478 (inactive) |
| CAVLATATPPAGNASASA [HC833] | -0.698 (inactive) | -1.92 (inactive) | -0.599 (inactive) |
| CARDARSVRDAGNASASA [FS-2328] | 2.71 | 4.77 (active) | 5.93 (active) |
| CARDARMSDAAGNASASA [FS-2204] | -1.21 (inactive) | 0.407 (inactive) | 0.769 (inactive) |
| CAREDRAVRDAGNASASA [FS-2413] | -1.11 (inactive) | 0.317 (inactive) | -0.31 (inactive) |
| CARSVRFISNAGNASASA [FS-2821] | -2.17 (inactive) | -0.565 (inactive) | 1.32 |
| CARSVRSTRDAGNASASA [FS-1075] | 9.44 (active) | 11 (active) | 9.05 (active) |
| CAQMHRKFRSAGNASASA [FS-703] | 6.07 (active) | 8.69 (active) | 6.07 (active) |
| CATNHRIFRSAGNASASA [FS-384] | 1.71 | 2.99 | 5.79 (active) |
| CARGGRIFRSAGNASASA [FS-1397] | 7.37 (active) | 8.25 (active) | 7.16 (active) |
| CAFLWRSFRSAGNASASA [FS-327] | -0.934 (inactive) | -0.656 (inactive) | -0.629 (inactive) |
| CARGGRDAVIAGNASASA [HC594] | 0.336 (inactive) | 0.26 (inactive) | 0.331 (inactive) |
| CACHLRRFRSAGNASASA [FS-581] | -0.297 (inactive) | -0.28 (inactive) | 0.354 (inactive) |
| CAVVCCSMTYAGNASASA [HC2078] | -0.433 (inactive) | 0.0813 (inactive) | -0.381 (inactive) |
| CARNRRHHRDAGNASASA [FS-709] | 8.79 (active) | 10.1 (active) | 7.04 (active) |
| CARNRRALRDAGNASASA [FS-3010] | 7.62 (active) | 8.24 (active) | 7.01 (active) |
| CARNRRGAITAGNASASA [FS-1912] | 5.06 (active) | 6.46 (active) | 7.54 (active) |
| CAREDRGAYTAGNASASA [FS-2909] | -0.191 (inactive) | 0.288 (inactive) | -1.31 (inactive) |
| CARCDRDNTEAGNASASA [FS-2896] | -0.96 (inactive) | -0.486 (inactive) | -1.77 (inactive) |
| CARNRRLVSDAGNASASA [FS-3012] | 0.716 (inactive) | 3.37 | 2.68 |
| CACFDSTVTEAGNASASA [HC1482] | 0.967 (inactive) | -0.854 (inactive) | -1.23 (inactive) |
| CARNRRHVTEAGNASASA [FS-3011] | 12.2 (active) | 12.5 (active) | 9.58 (active) |
